Potency data for 23 molecules are collected here from PubChem BioAssay AID624093 (National Center for Advancing Translational Sciences (NCATS), 2012).

SMILES strings stand for the structures. Records with an inconclusive call do not appear. Calls of active or inactive are those of the source. The call rests on the fitted dose curve; in most records, active means well fitted inhibition curve with a large enough effect; inconclusive means small, poorly fitted or top-dose-only effect; inactive means flat fitted curve, though single readings scatter.

In this assay the target is Dual specificity tyrosine-phosphorylation-regulated kinase 1A (Homo sapiens) (UniProt Q13627). In words: Confirmation Assay for Inhibitors of Dyrk1a (Kinase-Glo Assay): KU probe. The essentials: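 Recombinant human Dyrk1A (5 nM) was incubated with 8 uM DYRKtide and 2 uM ATP in Tris-HCl pH 7.5 with MgCl2, EGTA, cysteine and Triton X-100 for 2 h at room temperature; residual ATP was measured by Kinase-Glo luminescence.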

With `Brc1ccc(CNc2ccnc(-c3ccc4c(c3)OCO4)n2)cc1Br`, the Potency result is “inactive”.
The value for `Cc1c(-c2ccnc(Nc3cc(Br)cc(C(F)(F)F)c3)n2)sc(=O)n1C` was 130 nM (active); that for `O=C(O)c1ccc(-c2ccc3ncnc(NCC4CCCO4)c3c2)o1` (stereo not drawn) was 20700 nM (active).
With `Cc1noc(C)c1-c1ncccn1`, the Potency result was “inactive”.
In the case of `c1coc(CNc2ncnc3ccc(-c4ccc5c(c4)OCO5)cc23)c1`, the Potency is 104 nM (active).
Turning to `Clc1ccc(CNc2nccc(-c3ccc4[nH]ncc4c3)n2)cc1Cl`, the Potency was 328 nM (active).
For the molecule `c1cncc(CNc2ccnc(-c3ccc4[nH]ncc4c3)n2)c1`, the Potency was 654 nM (active).
To `CN(C)c1ccc(-c2nccc(NCc3ccccc3)n2)cc1` belongs “inactive”; to `COc1ccc(-c2nccc(NCc3ccc(C)cc3)n2)cc1`, “inactive”; to `Clc1ccc(CNc2nccc(-c3ccc4c(c3)OCO4)n2)cc1Cl`, 164 nM (active).
The value for `COc1ccc(-c2ccnc(NCc3ccc(Cl)cc3)n2)cc1` was 1840 nM (active); that for `Cc1csc(CN(C)c2ncnc3ccc(-c4ccc5c(c4)OCO5)cc23)n1` was 23.2 nM (active); that for `CCN(C)c1ncnc2ccc(-c3ccc4c(c3)OCO4)cc12` was 260 nM (active).
To `COc1ccc(-c2ccnc(NCc3ccc(Cl)c(Cl)c3)n2)cc1` belongs 733 nM (active).
Take `Clc1ccc(CNc2ccnc(-c3ccc4[nH]ncc4c3)n2)cc1Cl`: the Potency is 4630 nM (active).
To `c1nc(NCCc2cnc[nH]2)c2cc(-c3ccc4c(c3)OCO4)ccc2n1` belongs 328 nM (active).
Consider `Clc1cc(CNc2ccnc(-c3ccc4c(c3)OCO4)n2)ccn1`, for which the Potency was 23200 nM (active).
The value for `Cc1noc(C)c1-c1nccc(NCc2ccc(Cl)c(Cl)c2)n1` was “inactive”; that for `Brc1cc(Br)cc(CNc2nccc(-c3ccc4c(c3)OCO4)n2)c1` was 73.3 nM (active).
The value for `c1nc(NCC2CCCC2)c2cc(-c3ccc4c(c3)OCO4)ccc2n1` was 65.4 nM (active); that for `CN(C)c1ccc(-c2nccc(NCc3ccc(Cl)c(Cl)c3)n2)cc1` was “inactive”.
To `c1nc(NCC2CCCOC2)c2cc(-c3ccc4c(c3)OCO4)ccc2n1` (stereo not drawn) belongs 116 nM (active); to `O=C(O)c1ccc(-c2ccc3ncnc(NCc4nccs4)c3c2)o1`, 8230 nM (active).
